In the library only some 27% were active in any assay of this set; here they are far more common.
CYP2C19 inhib: inhibitors of human CYP2C19. P33261. CYP2C19 Supersomes, luciferin-H EGE luminescence, 30 min. inhibition, % at 5 µM. hit rate 21% among 96,000. AID 778;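 active means CYP2C19 inhibition above a set limit at 5 µM in the primary screen, cut at about 50% in these data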;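 further: plate controls were negative control wells for no effect and 2.5 mM tranylcypromine positive control for full effect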
CYP2C9 act: increases human cytochrome P450 2C9 activity; AID 1024; hit rate 1.4% among 96,000; recombinant CYP2C9, luciferin-H conversion, luminescence; stronger effect = higher value; factor 1 = untreated enzyme, 0 = blocked; P11712; activation factor at 5 µM;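 active means activation factor of 2 or more for CYP2C9 at a 5 µM dose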;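 further: 0 = sulfaphenazole-blocked wells and 1 = vehicle-only wells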
CYP2C19 activ: cytochrome P450 2C19 (human) activation; 96,000 tested, under 10 active; P33261; recombinant CYP2C19, luciferin-H EGE luminescence; stronger effect = higher value; 0 = fully inhibited enzyme, 1 = untreated enzyme; activation factor at 5 µM;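 active means activation factor of at least 2 at 5 µM in the primary screen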;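 further: 0 = wells with 2.5 mM tranylcypromine and 1 = vehicle-only wells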
Cav3 T inh: human Cav3.2 channel inhibition, primary screen | O95180 | Cav3.2-expressing cells, Fluo-4 calcium fluorescence FDSS; stronger effect = lower value | B-score at 10 µM | hit rate 4% among 100,000 | AID 449739;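 active means single-dose well whose peak fluorescence ratio is a statistical outlier from its plate by either plate-standardised score or position-corrected B-score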
Target sequence (O95180 whole entry, looked up): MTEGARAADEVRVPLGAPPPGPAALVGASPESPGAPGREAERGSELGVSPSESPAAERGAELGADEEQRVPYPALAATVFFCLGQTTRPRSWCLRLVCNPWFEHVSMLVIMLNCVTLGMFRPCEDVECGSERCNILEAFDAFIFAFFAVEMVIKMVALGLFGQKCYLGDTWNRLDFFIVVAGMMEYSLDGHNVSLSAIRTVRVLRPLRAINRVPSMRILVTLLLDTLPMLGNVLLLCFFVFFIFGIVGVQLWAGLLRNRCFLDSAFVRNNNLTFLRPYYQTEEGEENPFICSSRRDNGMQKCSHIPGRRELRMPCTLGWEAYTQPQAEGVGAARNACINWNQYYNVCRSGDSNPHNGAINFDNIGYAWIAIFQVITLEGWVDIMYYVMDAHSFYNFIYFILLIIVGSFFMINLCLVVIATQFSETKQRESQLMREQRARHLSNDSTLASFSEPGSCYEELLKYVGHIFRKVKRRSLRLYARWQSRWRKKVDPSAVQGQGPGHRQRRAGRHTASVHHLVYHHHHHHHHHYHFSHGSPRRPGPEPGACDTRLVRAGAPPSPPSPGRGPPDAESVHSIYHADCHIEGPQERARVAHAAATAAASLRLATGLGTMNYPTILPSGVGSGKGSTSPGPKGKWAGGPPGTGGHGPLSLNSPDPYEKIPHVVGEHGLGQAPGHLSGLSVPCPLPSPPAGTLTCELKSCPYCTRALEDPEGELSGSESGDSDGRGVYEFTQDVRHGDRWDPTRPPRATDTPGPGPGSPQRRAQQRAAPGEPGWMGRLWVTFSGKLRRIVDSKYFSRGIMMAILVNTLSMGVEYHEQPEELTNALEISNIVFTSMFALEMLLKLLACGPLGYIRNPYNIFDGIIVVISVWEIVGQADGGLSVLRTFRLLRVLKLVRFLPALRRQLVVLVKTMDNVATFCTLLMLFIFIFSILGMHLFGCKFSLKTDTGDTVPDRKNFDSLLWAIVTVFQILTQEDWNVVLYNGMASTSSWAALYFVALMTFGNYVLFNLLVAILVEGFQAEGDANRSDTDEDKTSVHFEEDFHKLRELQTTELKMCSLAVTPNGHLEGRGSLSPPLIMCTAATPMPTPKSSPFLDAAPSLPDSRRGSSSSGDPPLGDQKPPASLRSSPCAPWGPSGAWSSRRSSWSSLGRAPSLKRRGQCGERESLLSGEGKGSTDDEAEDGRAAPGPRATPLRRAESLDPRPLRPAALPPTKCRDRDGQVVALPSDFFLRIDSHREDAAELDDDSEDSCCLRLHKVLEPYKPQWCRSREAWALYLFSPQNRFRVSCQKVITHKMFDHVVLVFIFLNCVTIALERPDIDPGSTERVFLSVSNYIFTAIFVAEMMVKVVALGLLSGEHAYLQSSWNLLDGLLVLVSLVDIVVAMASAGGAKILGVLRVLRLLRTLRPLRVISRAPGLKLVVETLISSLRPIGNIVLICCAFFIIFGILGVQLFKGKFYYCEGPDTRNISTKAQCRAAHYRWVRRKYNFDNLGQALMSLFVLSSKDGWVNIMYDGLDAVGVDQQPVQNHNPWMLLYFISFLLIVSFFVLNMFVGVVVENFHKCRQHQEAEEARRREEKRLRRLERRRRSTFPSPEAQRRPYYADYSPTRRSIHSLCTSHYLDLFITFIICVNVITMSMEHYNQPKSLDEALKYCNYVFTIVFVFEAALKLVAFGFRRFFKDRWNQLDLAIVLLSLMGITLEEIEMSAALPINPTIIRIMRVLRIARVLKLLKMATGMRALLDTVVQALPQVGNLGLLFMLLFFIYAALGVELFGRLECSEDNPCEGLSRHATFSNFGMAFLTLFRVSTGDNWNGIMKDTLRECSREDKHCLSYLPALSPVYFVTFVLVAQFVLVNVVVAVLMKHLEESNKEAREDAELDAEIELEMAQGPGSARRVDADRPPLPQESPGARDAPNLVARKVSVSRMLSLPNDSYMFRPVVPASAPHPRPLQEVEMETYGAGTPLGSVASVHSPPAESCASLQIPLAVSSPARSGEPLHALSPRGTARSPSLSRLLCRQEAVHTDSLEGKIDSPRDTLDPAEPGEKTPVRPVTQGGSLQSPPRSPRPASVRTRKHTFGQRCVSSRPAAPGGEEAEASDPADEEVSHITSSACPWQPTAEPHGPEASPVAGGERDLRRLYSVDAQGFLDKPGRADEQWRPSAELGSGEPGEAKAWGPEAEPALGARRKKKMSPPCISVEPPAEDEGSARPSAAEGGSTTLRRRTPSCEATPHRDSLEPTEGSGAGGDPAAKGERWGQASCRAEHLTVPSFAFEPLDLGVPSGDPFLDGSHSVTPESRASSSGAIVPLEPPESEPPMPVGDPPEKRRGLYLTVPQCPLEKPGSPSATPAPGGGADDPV
CYP2C9 inh: human CYP2C9 inhibition; CYP2C9 Supersomes, luciferin-H conversion, luminescence; inhibition, % at 5 µM; AID 777; hit rate 20% among 96,000; P11712;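 active means blocking of liver enzyme CYP2C9 beyond about 50% at 5 µM, limit read from the data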
The depositor's hits bear a star; . = no result shown.

SMILES | CYP2C19 inhib | CYP2C9 act | CYP2C19 activ | Cav3 T inh | CYP2C9 inh
C1=C(c2ccccc2)Nc2nnnn2C1c1cccs1 (centres undefined) | 29 | 0.7 | 0.7 | -0.007 | 28
Cc1ccc2[nH]c3c(N4CCc5ccccc5C4)ncnc3c2c1 | 11 | 0.9 | 0.9 | -2.9 | 8
Cc1cc(NC(=O)c2ccco2)ccc1NC(=O)Cc1cccs1 | . | . | . | 1.3 | .
CSc1ccc(C2C(C#N)=C(N)Oc3c2ccc(=O)c2c(C)oc(C)c32)cc1 (centres undefined) | 17 | 0.4 | 0.8 | -1.5 | 59*
CCCC(=O)N1CCN(c2ccc(NC(=S)NC(=O)CC)cc2)CC1 | 51* | 0.6 | 0.5 | 0.29 | 36
CCCC(=O)NNc1cc(=O)c2c(=O)n(C)c(=O)n(C)c2[nH]1 | -12 | 1.1 | 1.1 | -0.3 | -9
C[C@@H](Oc1ccccc1)c1nnn(Cc2ccccc2)c1-c1c([C@@H](C)Oc2ccccc2)nnn1Cc1ccccc1 | . | . | . | -1.1 | .
O=C1C2C3C=CC(C2C(=O)N1CCCO)C1C2C(=O)N(CCCO)C(=O)C2C31 (centres undefined) | -12 | 1.1 | 1.1 | 0.56 | -6
CCCCNC(=O)c1ccc(S(=O)(=O)c2ccc(Cl)cc2)c(NC(C)=O)c1 | 49 | 0.6 | 0.5 | -0.71 | 38
Cc1[nH]n(-c2ccccc2)c(=O)c1C(C[N+](=O)[O-])c1ccc(Br)cc1 (centres undefined) | 53* | 0.1 | 0.5 | -1.4 | 95*
O=C(OCCCN=C1NS(=O)(=O)c2ccccc21)C1CC(=O)N(c2ccc(Cl)cc2)C1 (centres undefined) | . | . | . | 1.7 | .
Cc1c(C(=O)Nc2ccccc2)sc2nc(-c3ccccc3)cn12 | 70* | 0.2 | 0.3 | -2 | 76*
CCc1nc(SCC(=O)Nc2ccccc2C(=O)OC)n[nH]1 | 36 | 1.6 | 0.6 | -0.34 | -59
CCC1(CC)C(=O)C(C)(C)C(=O)OC1c1ccccn1 (centres undefined) | 33 | 0.4 | 0.7 | . | 60*
Cc1c(NC(=O)C(C)NCC2CCCO2)c(=O)n(-c2ccccc2)n1C (centres undefined) | 4 | 1.1 | 1 | 0.2 | -7
O=C(CSc1nc2cc3ccccc3cc2[nH]1)Nc1ccc(F)cc1 | 37 | 0.3 | 0.6 | -0.046 | 69*
O=C(Cn1nc(-c2ccc(N3CCOCC3)c([N+](=O)[O-])c2)c2ccccc2c1=O)N1CCCCC1 | 4 | 0.5 | 1 | 0.95 | 47
CCCCN(CC)S(=O)(=O)c1ccc(C(=O)Nc2nnc(-c3ccccc3Cl)o2)cc1 | 11 | 0.3 | 0.9 | -3 | 69*
Cc1cccc(OC2(c3ccccc3)OC(=O)c3ccccc32)c1C (centres undefined) | 44 | 0.2 | 0.6 | -2.1 | 83*
CCN(CC)c1ccc(NC(=O)C2CCCN(S(=O)(=O)c3cccnc3)C2)c(C)c1 (centres undefined) | 27 | 0.9 | 0.7 | -0.82 | 8
CCC(=O)Nc1nc(C)c(C(=O)N2CCCCC2)s1 | 12 | 1 | 0.9 | 0.3 | 4
CC1SC(=NC(=O)c2ccco2)NC1=O (centres undefined) | -4 | 1 | 1 | 0.28 | 0
CN1CCN(C(=O)CN(Cc2ccc(Cl)cc2)S(C)(=O)=O)CC1 | 69* | 1 | 0.3 | 0.28 | 0
O=C(c1ccccc1)c1nc2ccccc2n(CCCn2c(=O)c(C(=O)c3ccccc3)nc3ccccc32)c1=O | 74* | 0 | 0.3 | -0.87 | 97*
CC1(C)CC2(CCO1)CNC(=O)O2 (centres undefined) | -10 | 1 | 1.1 | 0.77 | 1
SMILES | CYP2C19 inhib | CYP2C9 act | CYP2C19 activ | Cav3 T inh | CYP2C9 inh
CC(NC(=O)Nc1cccnc1)(C(F)(F)F)C(F)(F)F | -16 | 1.1 | 1.2 | -0.86 | -13
Clc1cc(Cl)cc(Nc2ncn[nH]2)c1 | 50* | 1 | 0.5 | . | 4
Cn1c(SCC(=O)C(C)(C)C)nnc1-c1ccncc1 | 87* | 0.4 | 0.1 | 0.24 | 63*
COCCNC(=O)C(c1cccs1)N(C(=O)Cn1nnc2ccccc21)c1ccc(OC)cc1 (centres undefined) | . | . | . | 0.68 | .
COc1ccccc1NS(=O)(=O)c1cccc(C(=O)OCC(=O)Nc2cc(C)on2)c1 | 40 | 0.6 | 0.6 | -4.8* | 38
COc1cccc(/C(O)=C2/C(=O)C(=O)N(CCN3CCOCC3)C2c2cccs2)c1 (centres undefined) | 18 | 0.9 | 0.8 | . | 10
COC(=O)CNC(=O)Cc1c(F)cccc1Cl | -11 | 1.1 | 1.1 | -0.27 | -7
COC(=O)CSc1nnc(CNC(=O)c2ccco2)n1-c1ccc(F)cc1 | -20 | 1.1 | 1.2 | 0.31 | -15
CCC(=O)N1CCc2cc(S(=O)(=O)Nc3ccc4c(c3)OCCO4)ccc21 | 33 | 0.4 | 0.7 | -0.54 | 58*
O=c1[nH]c(CN2CCCCC2)nc2ccccc12 | -10 | 1.1 | 1.1 | 0.2 | -14
Cc1cc(OCC(=O)N2CCOCC2)c(C(C)C)cc1Cl | 80* | 0.9 | 0.2 | -2.1 | 14
CCCn1nc(C(=O)NCCc2ccc(S(N)(=O)=O)cc2)c2ccccc2c1=O | -14 | 0.6 | 1.1 | -0.23 | 36
COC(=O)c1coc(-c2ccc(C)cc2)c1C(=O)OC | 79* | 0.4 | 0.2 | -1.5 | 59*
O=C(Cc1ccccc1)Nc1ccc(C(=O)O)cc1 | . | . | . | 0.47 | .
O=C(CSc1nc2ccccc2o1)Nc1ccccc1N1CCCCCC1 | . | . | . | -6.6* | .
CCOc1ccc(N(CC)C(=O)COc2cc(=O)n(C)c3ccccc23)cc1 | 23 | 0.3 | 0.8 | 0.11 | 70*
Cn1cnnc1SCC(=O)NCCc1ccccc1 | 23 | 1.1 | 0.8 | -0.35 | -7
Cc1ccc(CSc2nnc([C@@H]3CCCN3)o2)cc1 | 50* | 0.9 | 0.5 | 0.98 | 8
COc1cccc(/C=C2\N=C(SC)SC2=O)c1OC | 43 | 0.9 | 0.6 | 0.22 | 7
COc1cccc(CSc2nc3sc(C)c(C)c3c(=O)n2Cc2ccco2)c1 | 56* | 0.2 | 0.4 | -3.4 | 78*
COc1ccc(-n2nc(C(=O)NCC(=O)NCc3ccc(F)cc3)c3ccccc3c2=O)c(OC)c1 | 20 | 0.5 | 0.8 | 0.59 | 51*
O=C(Cn1c(C(=O)NCC2CCCO2)cc2sccc21)c1ccccc1 (centres undefined) | 27 | 0.5 | 0.7 | -0.76 | 51*
CCOC(=O)N1CCC(NC(=O)c2cc(C(=O)NCC(OC)OC)ccc2CO)CC1 | -4 | 1 | 1 | 0.25 | -2
Cc1nnc(SC(C)C(=O)N2CCc3ccccc32)s1 (centres undefined) | 78* | 0.7 | 0.2 | 0.78 | 34
Cc1ccc(C(=O)CC2(O)C(=O)N(Cc3ccccc3Cl)c3ccccc32)o1 (centres undefined) | 55* | 1.4 | 0.4 | -5.6* | -44
NS(=O)(=O)c1ccc(NS(=O)(=O)c2cccs2)cc1 | 8 | 0.8 | 0.9 | 0.94 | 22
O=C(Cn1nnc(-c2cccc(C(F)(F)F)c2)n1)NC1CCCC1 | 2 | 2.5* | 1 | -0.97 | -149
O=S(=O)(NCc1cn2ccccc2n1)c1cc(F)ccc1F | . | . | . | -0.43 | .
